Test results reported in the supplement of paper PMC10720658.
± gives the standard deviation of the averaged measurements.

System: AEK1 (Tb927.3.2440)
Experiment: percent reduction in TR-FRET probe signal relative to DMSO control; higher = stronger displacement of ATP-site probe (binding)
Settings: 1 µM; incubation time 1 h

SMILES | percent reduction in TR-FRET probe signal [%]
CCc1nc(-c2cccc(C)c2)c(-c2ccnc(NC(=O)c3ccccc3)c2)s1 | -2.96 ± 11
S=C(NCc1ccc2c(c1)OCO2)N1CCN(c2ncnc3c2oc2ccccc23)CC1 [Amuvatinib (MP-470)] | 3.8 ± 9.9
NCC(=O)Nc1ccc(-n2nc(C(F)(F)F)cc2-c2ccc3c(ccc4ccccc43)c2)cc1 | -2.82 ± 7.5
C=CC(=O)Nc1cccc(Nc2nc(Nc3ccc(OCCOC)cc3)ncc2F)c1 | -0.667 ± 7.7
Oc1cccc(-c2nc(N3CCOCC3)c3oc4ncccc4c3n2)c1 | -5.8 ± 6.4
CC(C)CC(=O)Nc1n[nH]c2c1CN(C(=O)C1CCN(C)CC1)C2(C)C | -0.07 ± 7.6
O=C1c2ccccc2-c2n[nH]c3cccc1c23 | -3.83 ± 17
CS(=O)(=O)N1CCN(Cc2cc3nc(-c4cccc5[nH]ncc45)nc(N4CCOCC4)c3s2)CC1 | 4.23 ± 8.1
COc1ccc(S(=O)(=O)N(CCO)c2ccccc2CN(C)C/C=C/c2ccc(Cl)cc2)cc1.O=P(O)(O)O [KN-93 Phosphate] | -9.18 ± 9.6
COc1cc2c(Nc3ccc(NC(=O)c4ccccc4)cc3)ncnc2cc1OCCCN1CCOCC1 | 4.13 ± 16
Nc1nc(N)c(N=O)c(OCC2CCCCC2)n1 | -2.92 ± 9
CCCNC(=O)c1cn2ncnc(Nc3cc(C(=O)NC4CC4)ccc3C)c2c1C | 10.5 ± 8.4
CN1CCN(c2ccc(Nc3cc(-c4cccc(-n5ccc6cc(C7CC7)cc(F)c6c5=O)c4CO)cn(C)c3=O)nc2)CC1 | 6.04 ± 9
C[C@@H](NC(=O)c1ncnc(N)c1Cl)c1ncc(C(=O)Nc2cc(C(F)(F)F)c(Cl)cn2)s1 | -3.59 ± 11
CC(C)n1nc(-c2ccc3oc(N)nc3c2)c2c(N)ncnc21 | -2.53 ± 6.7
Nc1nc(Nc2ccc(S(N)(=O)=O)cc2)nn1C(=O)c1c(F)cccc1F | 27.8 ± 16
Cc1cc(O)c2c(c1)C(=O)c1cccc(O)c1C2=O [Chrysophanic Acid] | 6.22 ± 14
COc1cc(-c2cc(-c3ccc(N4CCNCC4)cc3)cnc2C)cc(OC)c1OC | -4.94 ± 0.48
Cn1c(=O)c(F)c(Nc2ccc(I)cc2F)c2c(=O)n(C[C@@H](O)CO)cnc21 | 10.1 ± 14

SMILES | percent reduction in TR-FRET probe signal [%]
CCc1cccc(CC)c1NC(=O)N1Cc2[nH]nc(NC(=O)c3ccc(N4CCN(C)CC4)cc3)c2C1 | 29.3 ± 8.1
CO[C@@H](C)Cn1c(=O)n(C)c2cnc3ccc(-c4cncc(C(C)(C)O)c4)cc3c21 | 3.02 ± 4.9
Cl.O=C1NCCc2[nH]c(-c3ccncc3)cc21 | 11.4 ± 8.5
Cc1nc2c(-c3cnc(N)nc3)nc(N3CCOCC3)nc2n1C(C)C | -5.76 ± 8.3
O=c1sn(-c2cccc3ccccc23)c(=O)n1Cc1ccccc1 [Tideglusib] | -35 ± 6.7
C#Cc1cccc(Nc2ncnc3cc(OC)c(OCCCCCCC(=O)NO)cc23)c1 | -2.76 ± 13
Nc1cc(C(F)(F)F)c(-c2cc(N3CCOCC3)nc(N3CCOCC3)n2)cn1 [BKM120 (NVP-BKM120, Buparlisib)] | 8.62 ± 16
Cn1cnc2c(F)c(Nc3ccc(Br)cc3Cl)c(C(=O)NOCCO)cc21 [Selumetinib (AZD6244)] | 11.4 ± 34
CN(c1ncccc1CNc1nc(Nc2ccc3c(c2)CC(=O)N3)ncc1C(F)(F)F)S(C)(=O)=O | 46.8 ± 0.66
CS(=O)(=O)N1CCc2c(-c3cnc(N)nc3)nc(N3CCOCC3)nc21 | -5.47 ± 9.1
N#CCNC(=O)c1ccc(-c2ccnc(Nc3ccc(N4CCOCC4)cc3)n2)cc1 | 16.3 ± 16
COc1cc2c(Oc3ccc(NC(=O)C4(C(=O)Nc5ccc(F)cc5)CC4)cc3F)ccnc2cc1OCCCN1CCOCC1 | 56 ± 11
Nc1ncnc2c1c(-c1cnc3[nH]ccc3c1)nn2C1CCCC1 | 21.6 ± 20
C[C@]1(O)C[C@@H](c2nc(-c3ccc4ccc(-c5ccccc5)nc4c3)c3c(N)nccn32)C1 [OSI-906 (Linsitinib)] | -6.09 ± 6
COc1cc(C(=O)NC2CCN(C)CC2)ccc1Nc1ncc2c(n1)N(C1CCCC1)CC(F)(F)C(=O)N2C | -5 ± 7
CNC(=O)c1cc(Oc2ccc3nc(N[C@@H]4CCCC[C@H]4O)sc3c2)ccn1 | -6.41 ± 1.1
CNC(=O)c1cc(Oc2ccc(NC(=O)Nc3ccc(Cl)c(C(F)(F)F)c3)cc2)ccn1.Cc1ccc(S(=O)(=O)O)cc1 [Sorafenib Tosylate] | 17 ± 12
Cn1cc(C2=C(c3ccc(Cl)cc3Cl)C(=O)NC2=O)c2ccccc21 | -6.53 ± 5.3
